Among all 190,000 compounds or so, about 4,100 (2.2%) were called active. This is one part of a sample in which actives are shown more often than they occur. A number with no mark means an inactive call.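 How the source made its calls: active means thallium flux slope and its plate-corrected score both differing from the plate sample mean at a set confidence after two filtering rounds, in either direction; inactive means the rest.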

The target of the test is Solute carrier family 12 member 5 (Homo sapiens) (UniProt Q9H2X9). The test is described as follows: KCC2 cotransporter modulators, thallium flux, primary screen, cell-based, HEK293 KCC2, FluoZin-2 fluorescence, MLSMR (AID 1456).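 Further: slope of fluorescence scaled to starting intensity during 10 to 20 s after thallium.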 Conditions: KCC2 cells, thallium flux FluoZin-2 fluorescence; at 10 µM.
Chain of Solute carrier family 12 member 5 (Homo sapiens) (Q9H2X9 whole entry, looked up): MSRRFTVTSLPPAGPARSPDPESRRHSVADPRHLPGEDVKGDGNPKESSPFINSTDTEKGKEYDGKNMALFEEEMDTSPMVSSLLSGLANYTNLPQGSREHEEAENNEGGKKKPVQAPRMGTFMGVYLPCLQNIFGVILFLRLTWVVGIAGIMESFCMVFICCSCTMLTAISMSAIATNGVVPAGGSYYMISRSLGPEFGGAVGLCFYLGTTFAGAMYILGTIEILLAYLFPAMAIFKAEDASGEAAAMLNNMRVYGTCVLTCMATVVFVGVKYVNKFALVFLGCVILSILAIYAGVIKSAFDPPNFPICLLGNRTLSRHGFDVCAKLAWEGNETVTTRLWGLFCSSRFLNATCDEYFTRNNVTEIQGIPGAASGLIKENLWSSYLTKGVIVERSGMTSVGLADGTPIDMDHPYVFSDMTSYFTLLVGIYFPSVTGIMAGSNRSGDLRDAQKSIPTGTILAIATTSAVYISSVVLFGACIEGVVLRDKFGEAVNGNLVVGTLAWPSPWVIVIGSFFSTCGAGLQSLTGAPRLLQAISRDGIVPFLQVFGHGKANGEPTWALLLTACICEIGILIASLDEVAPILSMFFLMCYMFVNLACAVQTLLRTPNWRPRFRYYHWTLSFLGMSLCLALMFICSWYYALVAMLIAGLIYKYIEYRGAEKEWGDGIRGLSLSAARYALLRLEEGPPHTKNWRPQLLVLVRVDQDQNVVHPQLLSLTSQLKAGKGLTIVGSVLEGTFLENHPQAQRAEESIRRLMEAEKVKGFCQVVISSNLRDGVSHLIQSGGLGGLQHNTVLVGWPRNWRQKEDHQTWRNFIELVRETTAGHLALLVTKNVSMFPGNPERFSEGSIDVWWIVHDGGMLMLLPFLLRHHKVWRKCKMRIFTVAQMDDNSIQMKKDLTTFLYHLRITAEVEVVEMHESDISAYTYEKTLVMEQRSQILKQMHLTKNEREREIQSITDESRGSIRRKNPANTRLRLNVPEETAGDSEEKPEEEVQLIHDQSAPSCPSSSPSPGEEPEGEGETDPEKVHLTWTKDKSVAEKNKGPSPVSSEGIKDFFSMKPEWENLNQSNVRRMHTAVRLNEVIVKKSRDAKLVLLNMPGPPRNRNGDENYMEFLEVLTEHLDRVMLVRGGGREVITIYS
As for `CCCCN1CCNC1=S`, the B-score of Tl+ flux slope (higher = more flux/activation; lower = inhibition) is -0.472.

As for `Cc1c(NC(=O)c2cccnc2)c(=O)n(-c2ccccc2)n1C`, the B-score of Tl+ flux slope (higher = more flux/activation; lower = inhibition) was 0.0888.

Regarding `COc1ccc(/C=C(/CC(=O)Nc2ccc(C)cc2)c2nc3ccccc3s2)cc1`, the B-score of Tl+ flux slope (higher = more flux/activation; lower = inhibition) was -0.666.

Take `CCOC(=O)C1CCCN(C(=O)C2CCN(c3nnc(-n4cccc4)s3)CC2)C1` (stereo not given): the B-score of Tl+ flux slope (higher = more flux/activation; lower = inhibition) is -0.42.

On to `NC(=O)c1c(Nc2nc3c(F)cccc3s2)sc2c1CCCC2`, for which the B-score of Tl+ flux slope (higher = more flux/activation; lower = inhibition) is -0.0899.

Consider `Cc1csc(NC(=O)CSc2ccc(-c3ccc(F)cc3)nn2)n1`, for which the B-score of Tl+ flux slope (higher = more flux/activation; lower = inhibition) was -4.45.

As to `Clc1ccc2nc(-c3ccccc3)nc(C(Cl)Cl)c2c1`, the B-score of Tl+ flux slope (higher = more flux/activation; lower = inhibition) was 0.642.

With `CCOc1cccc(/C=N/NC(=S)NCCN2CCOCC2)c1O`, the B-score of Tl+ flux slope (higher = more flux/activation; lower = inhibition) was -0.223.

Consider `CC(C)C(NC(=O)c1ccc(Cl)cc1)C(=O)O` (stereo not given), for which the B-score of Tl+ flux slope (higher = more flux/activation; lower = inhibition) is 1.28.

Take `CC1=CC(C)(C)NC(=S)N1NC(=O)c1ccccc1Cl`: the B-score of Tl+ flux slope (higher = more flux/activation; lower = inhibition) is 1.28.

As for `COc1ccccc1CNC(=O)Cn1c(=O)oc2cc(Cl)ccc21`, the B-score of Tl+ flux slope (higher = more flux/activation; lower = inhibition) is 0.172.

For the compound `COC(=O)c1ccccc1N=Nc1c(C)[nH][nH]c1=O`, the B-score of Tl+ flux slope (higher = more flux/activation; lower = inhibition) is 0.855.

As for `O=C(c1cc(-c2cccc(O)c2)on1)N1CCc2ccccc2C1`, the B-score of Tl+ flux slope (higher = more flux/activation; lower = inhibition) was -2.87.

As for `O=C(N/N=C1\CCSC1)c1cc(Cl)ccc1O`, the B-score of Tl+ flux slope (higher = more flux/activation; lower = inhibition) is 0.11.

Consider `O=c1c2c3c(sc2n(CCN2CCCC2)c(=O)n1Cc1ccccc1)CCCCC3`, for which the B-score of Tl+ flux slope (higher = more flux/activation; lower = inhibition) is -0.146.

Take `CC1(C)CC(CNCCC(c2ccc(F)cc2)c2ccco2)CCO1` (stereo not given): the B-score of Tl+ flux slope (higher = more flux/activation; lower = inhibition) is -2.25.

On to `CC(CNS(=O)(=O)c1ccc(Br)cc1)CN(C)C` (stereo not given), for which the B-score of Tl+ flux slope (higher = more flux/activation; lower = inhibition) is 0.781.

Turning to `Cc1cccc(N(C)C(=O)c2cc3c(=O)[nH]c4ccc(C)cc4c3s2)c1`, the B-score of Tl+ flux slope (higher = more flux/activation; lower = inhibition) is 0.185.

As to `Nn1c(SCc2ccccc2)nnc1C1CCCCC1`, the B-score of Tl+ flux slope (higher = more flux/activation; lower = inhibition) is 0.0386.

For the compound `O=C(Nc1ccn(Cc2ccccc2)n1)c1n[nH]c([N+](=O)[O-])c1Cl`, the B-score of Tl+ flux slope (higher = more flux/activation; lower = inhibition) is -5.21.

Take `Cc1cc(C)n(CC(C)NCc2c(C(=O)N3CCOCC3)nc3c(C)cccn23)n1` (stereo not given): the B-score of Tl+ flux slope (higher = more flux/activation; lower = inhibition) was 0.104.

For the compound `COc1ccc(CNC(=O)CCC(=O)Nc2nnc(C(C)C)s2)cc1`, the B-score of Tl+ flux slope (higher = more flux/activation; lower = inhibition) was 0.0451.

For `O=C(Oc1cccnc1)c1cc2ccccc2oc1=O`, the B-score of Tl+ flux slope (higher = more flux/activation; lower = inhibition) is 0.0371.

Turning to `c1cncc(-c2nnc3n2C2(CCCCC2)Cc2ccccc2-3)c1`, the B-score of Tl+ flux slope (higher = more flux/activation; lower = inhibition) was 4.46 (active).

In the case of `O=C1/C(=C\c2ccsc2)NC(=S)N1c1ccccc1`, the B-score of Tl+ flux slope (higher = more flux/activation; lower = inhibition) is 11.5 (active).

On to `CC1CC(C)(C)n2c(O)c(N=NC(N)=S)c3cccc1c32` (stereo not given), for which the B-score of Tl+ flux slope (higher = more flux/activation; lower = inhibition) is 24.8 (active).

`CCCCn1c(=S)[nH]c2cc(S(=O)(=O)N3CCCCC3)ccc21`: the B-score of Tl+ flux slope (higher = more flux/activation; lower = inhibition) is 0.854.

As to `C=CCNC(=S)NNC(=O)c1cc(Cl)ccc1OC`, the B-score of Tl+ flux slope (higher = more flux/activation; lower = inhibition) is -0.352.

In the case of `CCOC(=O)C1=C(NC(=S)NC(=O)c2ccccc2)c2ccccc2CC1(C)C`, the B-score of Tl+ flux slope (higher = more flux/activation; lower = inhibition) was 3.94 (active).

On to `Cc1cs/c(=N\N=C\c2ccc(O)cc2)n1Cc1ccco1`, for which the B-score of Tl+ flux slope (higher = more flux/activation; lower = inhibition) was -4.66 (active).

Turning to `C[C@@H](C(=O)N1CCNCC1)n1cc(CCC(=O)O)nn1`, the B-score of Tl+ flux slope (higher = more flux/activation; lower = inhibition) is 1.43.

For `Cc1cccc(-n2c(SCC(N)=O)nc3c(c2=O)C2(CCCCC2)Cc2ccccc2-3)c1`, the B-score of Tl+ flux slope (higher = more flux/activation; lower = inhibition) was 4.92 (active).

On to `Cc1n[nH]c(=S)n1/N=C/c1ccc(Br)o1`, for which the B-score of Tl+ flux slope (higher = more flux/activation; lower = inhibition) is -0.354.

`O=C(NCc1ccc(F)cc1)C1CCC(CNc2c(N3CCOCC3)c(=O)c2=O)CC1` (stereo not given): the B-score of Tl+ flux slope (higher = more flux/activation; lower = inhibition) is 1.21.

Regarding `COc1cc(OC)cc(/C(N)=N/O)c1`, the B-score of Tl+ flux slope (higher = more flux/activation; lower = inhibition) was -0.654.

Take `O=C(Nc1nnc(-c2ccco2)o1)c1ccc(S(=O)(=O)N2CCOCC2)cc1`: the B-score of Tl+ flux slope (higher = more flux/activation; lower = inhibition) was -0.75.

Consider `COc1ccc(CCN2C(=O)N(c3ccc(OC)cc3)C(=O)C2CC(=O)Nc2ccc(OC)cc2)cc1` (stereo not given), for which the B-score of Tl+ flux slope (higher = more flux/activation; lower = inhibition) is 0.0027.

Take `CC(=O)Cc1nsc(NC(=O)c2ccc(Cl)cc2Cl)n1`: the B-score of Tl+ flux slope (higher = more flux/activation; lower = inhibition) is 1.49.

`COc1ccccc1N1CCN(C(=O)CSc2nnc(-c3ccoc3C)o2)CC1`: the B-score of Tl+ flux slope (higher = more flux/activation; lower = inhibition) was -1.44.

As for `O=C(COC(=O)c1ccc(Oc2ccccc2)cc1)Nc1nnc(-c2ccccc2)o1`, the B-score of Tl+ flux slope (higher = more flux/activation; lower = inhibition) is 42.1 (active).

Turning to `COc1ccc(OCCC(=O)c2ccc(OC)cc2)cc1`, the B-score of Tl+ flux slope (higher = more flux/activation; lower = inhibition) was 0.534.

On to `COc1ccc2[nH]c(=S)cc(C)c2c1`, for which the B-score of Tl+ flux slope (higher = more flux/activation; lower = inhibition) is 13.9 (active).

`Cc1ccc(CN2CCN(Cc3ccc4ncccc4c3)CC2CCO)cc1` (stereo not given): the B-score of Tl+ flux slope (higher = more flux/activation; lower = inhibition) is -0.182.

Regarding `CSc1ccc(CCNC(=O)C2CCN(c3nnc(-n4cccc4)s3)CC2)cc1`, the B-score of Tl+ flux slope (higher = more flux/activation; lower = inhibition) was 0.348.

`CS(=O)(=O)c1ccc(Cl)c(NC(=O)Nc2ccccc2)c1`: the B-score of Tl+ flux slope (higher = more flux/activation; lower = inhibition) is -0.0556.

As to `CCOC(=O)N1CCN(c2c(NCCN3CCN(c4ccccc4F)CC3)c(=O)c2=O)CC1`, the B-score of Tl+ flux slope (higher = more flux/activation; lower = inhibition) was 0.85.

Regarding `Cn1cc(CCC(=O)NCc2ccc3c(c2)OCO3)c2ccccc21`, the B-score of Tl+ flux slope (higher = more flux/activation; lower = inhibition) is -1.1.

Regarding `CCOC(=O)c1c(C)[nH]c(C)c1C(=O)CSc1nc(N)cc(N)n1`, the B-score of Tl+ flux slope (higher = more flux/activation; lower = inhibition) was 6.26 (active).

On to `CCNC(=S)N1CCN(CCN=CC2=C(O)CC(C)(C)CC2=O)CC1`, for which the B-score of Tl+ flux slope (higher = more flux/activation; lower = inhibition) is -0.763.

On to `COc1ccc(-n2c(C)csc2=S)cc1`, for which the B-score of Tl+ flux slope (higher = more flux/activation; lower = inhibition) was 0.0167.
